Our source for the survival values is PubChem BioAssay AID463173 (ICCB-Longwood Screening Facility, Harvard Medical School, 2010).

About 4,300 (8.3%) of roughly 52,000 compounds were called active. No stated cut-off is given here; in the data, active means survival mostly below about 52% (no sharp cut-off); inactive means mostly above about 56%. This excerpt belongs to a sample that is enriched for actives.

This assay relates to DeltatarO mutant. Briefly: growth inhibition of S. aureus wild type versus tarO mutant, primary screen, teichoic acid synthesis inhibitors, RN4220, OD600 (AID 463173). The conditions noted are these: OD600, 18 h, hits give low values, screened at 18.75 µg/mL (by protocol).
Turning to `CCN1CCN(CCCNC(=O)c2cc3c(=O)n(CC)c4ccccc4c3s2)CC1`, the survival was 97% (inactive).

On to `COc1ccc(C(=O)c2cnc3ccc(C)cc3c2S(=O)(=O)c2ccccc2)cc1`, for which the survival was 69% (inactive).

Consider `Cc1ccc(Cl)cc1-n1ncc2c(NCCC3=CCCCC3)ncnc21`, for which the survival is 91% (inactive).

On to `Cc1ccc(N2C(=O)c3n[nH]c(C)c3C2c2ccc(Cl)cc2)cc1` (stereo unspecified), for which the survival is 6% (active).

On to `Cc1cc(C(F)(F)F)nn1-c1nc(-c2ccccc2)cc(C(F)(F)F)n1`, for which the survival was 17% (active).

Regarding `COc1ccc(CCNC(=O)c2ccc3c(c2)OCO3)cc1`, the survival was 110% (inactive).

For the molecule `CCc1ccccc1NC(=O)Cc1c(C(=O)O)[nH]c2ccc(Cl)cc12`, the survival is 80% (inactive).

In the case of `CCOC(=O)c1c(NC(=O)c2cc(=O)c3cc(C)cc(C)c3o2)sc(C)c1C`, the survival was 48% (active).

For the molecule `CCc1nn(CC(=O)NC(C)CC)c(=O)c2cc3c(OC)cccc3n12` (stereo unspecified), the survival was 128% (inactive).

On to `CCn1c2ccccc2c2cc(NC(=O)COC)ccc21`, for which the survival was 43% (active).

In the case of `CCS(=O)(=O)N1CCCc2cc(C(=O)Nc3cccc(C(C)=O)c3)ccc21`, the survival is 89% (inactive).

Regarding `Cc1ccc(CNC(=O)c2ccccc2NC(=O)c2nsc3ccccc23)cc1`, the survival was 60% (inactive).

As to `COc1ccc(CCn2c(=O)c3ccccc3n(CC(=O)Nc3cccc(C)c3)c2=O)cc1OC`, the survival was 83% (inactive).

Consider `CCc1cccc(NC(=O)c2cc3c(s2)-c2ccccc2OC3)c1`, for which the survival was 83% (inactive).

For `COc1cccc(C(=O)Nc2ccccc2-c2nc(-c3ccc(C)cc3)no2)c1`, the survival was 48% (active).

Turning to `Cc1cc(C)cc(NC(c2nnc(-c3cccc(F)c3)o2)c2ccc(F)cc2Cl)c1` (stereo unspecified), the survival is 48% (inactive).

Regarding `CCS(=O)(=O)NCCc1sc2nc(-c3ccc(OC)cc3)nn2c1C`, the survival was 72% (inactive).

Consider `Cc1cccc(NC(=O)c2ccc3c(O)c(S(=O)(=O)c4ccccc4)c(=O)[nH]c3c2)c1C`, for which the survival is 88% (inactive).

For the molecule `CN(C)c1ccc(CNC(=O)C2CCN(S(=O)(=O)c3ccc4c(ccn4C)c3)CC2)cc1`, the survival is 95% (inactive).

Take `CCOC(=O)c1ccccc1NC(=O)CN1CCCN(Cc2cc(C)ccc2C)S1(=O)=O`: the survival is 126% (inactive).

For the molecule `CCCCOC(=O)c1ccc(NC(=O)c2sc3nc(C)cc(C)c3c2N)cc1`, the survival was 65% (inactive).

Regarding `Cc1ccc(O)c(NC(=O)c2cc(-c3ccccc3O)no2)c1`, the survival was 80% (inactive).

With `COC(=O)c1ccccc1NC(=O)CSc1c2c(nc3ccc(Cl)cc13)CCCC2`, the survival is 86% (inactive).

For the molecule `CC(=O)N1c2c(cc(Br)cc2S(=O)(=O)Nc2ccc(OC(F)(F)F)cc2)CC1C` (stereo unspecified), the survival is 66% (inactive).

Regarding `Cc1ccc(C(=O)Nc2ccc(C(=O)OCc3cc(=O)n4c5c(sc4n3)CCCC5)cc2)cc1`, the survival was 83% (inactive).

Regarding `Cn1cc(S(=O)(=O)c2cccc(Cl)c2)c(=O)c2cc(F)c(N3CCN(c4ccccc4)CC3)cc21`, the survival was 6% (active).

As to `Cc1ccc2nc(-c3ccccc3O)c(Nc3ccccc3C)n2c1`, the survival is 92% (inactive).

In the case of `Cc1cccc(NC(=O)CSc2nc3ccccc3nc2N2CCC(C)CC2)c1`, the survival is 8% (active).

For `CCCN1C(=O)C(Cc2nc3ccccc3c(=O)n2CC)c2ccccc21` (stereo unspecified), the survival was 84% (inactive).

For `O=C(NCCc1ccccc1)C(=O)NCC(c1ccco1)S(=O)(=O)c1cccs1` (stereo unspecified), the survival is 94% (inactive).

With `COc1cc(Nc2nc(SCc3ccccc3F)nc3ccccc23)cc(OC)c1`, the survival was 118% (inactive).

As for `COc1ccc(C(=O)NCC(c2ccco2)S(=O)(=O)c2ccccc2)cc1` (stereo unspecified), the survival was -4% (active).

As to `O=C(CNCC1CCCO1)Nc1ccccc1-n1cccc1` (stereo unspecified), the survival was 70% (inactive).

For `Cc1ccc(C)c(NC(=O)CCNS(=O)(=O)c2ccc3c(c2)CCCC(=O)N3)c1`, the survival was -4% (active).

For `CCN(Cc1ccccc1)C(=O)CCc1c(C)nc2c(c(C)nn2-c2ccc(C)c(C)c2)c1C`, the survival is 95% (inactive).

For the molecule `COc1ccc(OC)c(NC2=C(c3ccccc3)C(=O)c3ccccc32)c1`, the survival is 62% (inactive).

Consider `COc1cc(Cl)c(C)cc1NC(=O)c1sc2nc3n(c(=O)c2c1C)CCCCC3`, for which the survival is 52% (inactive).

As for `CCOc1ccc(OC(=O)c2c(-c3ccccc3Cl)noc2C)cc1`, the survival is 72% (inactive).

Turning to `O=C(CN1C(=O)CSc2ccc(S(=O)(=O)N3CCCC3)cc21)NCc1ccccc1Cl`, the survival is 87% (inactive).

Consider `CC(C)c1nc2ccc(C(=O)NCCCN3CCN(c4ccccc4)CC3)cc2o1`, for which the survival was 120% (inactive).

Take `Cc1cccc(C)c1NC(=O)c1cc2sccc2n1Cc1ccc(F)cc1`: the survival was 96% (inactive).

As for `Cc1ccc(-n2nc(C(=O)N(C)c3ccccc3Cl)c3c4ccccc4n(C)c3c2=O)cc1`, the survival was 88% (inactive).

Take `CCOc1ccccc1NC(=O)NCc1noc2ccc(C)cc12`: the survival is 35% (active).

For `CCOc1ccc(NC(=O)C(=O)NCCc2sc(-c3ccc(C)cc3)nc2C)cc1`, the survival is 79% (inactive).

Consider `O=C(CN1CCCN(Cc2ccccc2Cl)S1(=O)=O)NCc1ccccc1`, for which the survival is 94% (inactive).

As for `Cc1ccc(Cl)cc1N1CCN(CCCNC(=O)c2nnc(Cc3cccc(Cl)c3)o2)CC1`, the survival was 25% (active).

`CCn1c(=O)c(=O)n(CC)c2cc(N3CCCCC3)c(NC(=O)c3ccccc3OC)cc21`: the survival was 91% (inactive).

As for `O=C(CCCSc1nc(-c2ccco2)cc(C(F)(F)F)n1)NC1CCCCC1`, the survival is 86% (inactive).

As for `COc1ccc(CNc2nc3c(c(=O)n(C)c(=O)n3C)n2Cc2ccccc2Cl)cc1`, the survival is 65% (inactive).

For the molecule `COc1ccccc1CNS(=O)(=O)c1cc(Br)cc2c1N(C(C)=O)C(C)C2` (stereo unspecified), the survival is 53% (inactive).

For `CN(C)c1cccc(C(=O)N2CCC(c3ccncc3)CC2)c1`, the survival was 88% (inactive).

Regarding `Cc1ccc2c(=O)cc(C(=O)Nc3sc4c(c3C(=O)NCc3ccco3)CCCC4)oc2c1C`, the survival was 80% (inactive).

`O=C(COCc1cc(-c2ccc3c(c2)OCO3)on1)Nc1cc(Cl)ccc1O`: the survival is 60% (inactive).

On to `CCn1c(SCc2ccccc2Cl)nc(=O)c2c(C(=O)OC)cc(C3CC3)nc21`, for which the survival was 77% (inactive).

With `CN1CCc2nc3sc(C(=O)c4ccc(F)cc4)c(N)c3cc2C1`, the survival was 71% (inactive).

For `CCn1c(=O)cc(SCC(=O)NCc2ccc(OC)cc2OC)c2ccccc21`, the survival was 66% (inactive).

As to `Cc1cccc(C)c1NC(=O)C(=O)NCC(c1cccnc1)N1CCc2ccccc21` (stereo unspecified), the survival was 62% (inactive).

In the case of `Cc1ccc(N2C(=O)c3[nH]nc(-c4ccc(Cl)cc4)c3C2c2ccc(F)cc2)cc1` (stereo unspecified), the survival was 44% (active).

In the case of `CCCCNc1nc2c(c(=O)n(Cc3ccc(Cl)c(Cl)c3)c(=O)n2C)n1C`, the survival is -10% (active).

Turning to `CCC(=O)N1c2ccccc2CC1C(=O)NCc1ccc(OC(C)C)cc1` (stereo unspecified), the survival was 97% (inactive).

Turning to `Cc1cccc(N(C)S(=O)(=O)c2nnc(NC(=O)C(C)Oc3ccccc3)s2)c1` (stereo unspecified), the survival was 54% (inactive).

As to `COc1ccccc1NC(=O)Cn1c(=O)n(-c2ccc(C)cc2)c(=O)c2ccc(C(=O)NCc3ccco3)cc21`, the survival was 79% (inactive).

Take `CCCCN(CC)C(=O)CSc1nc2n[nH]c(C)c2c(=N)n1-c1cccc(Cl)c1`: the survival is 17% (active).

In the case of `Cc1ccc(SCC(=O)Nc2ccc3oc(-c4ccc(F)cc4)nc3c2)cc1`, the survival was 80% (inactive).

As for `COc1ccc(-n2c(SCc3nc(-c4ccc(C)cc4)no3)nnc2-c2ccncc2)cc1`, the survival is 57% (inactive).

In the case of `Cc1ccc(CNC(=O)CN2C(=O)CC(c3ccc(C)c(C)c3)=Nc3ccccc32)cc1`, the survival was 52% (active).

Turning to `CCOc1ccc2nc(NC(=O)c3nc(SC)ncc3Cl)sc2c1`, the survival was 95% (inactive).

For the molecule `Cc1ccc2oc(-c3ccc(Cl)c(NC(=O)c4cc5ccccc5o4)c3)nc2c1`, the survival was 39% (active).

As for `COc1ccc(CNC(=O)CCc2nnc3n(C)c(=O)c4sccc4n23)cc1`, the survival was 180% (inactive).

`O=C(CCCn1c(=O)[nH]c2ccccc2c1=O)NCc1ccccc1Cl`: the survival is 123% (inactive).

In the case of `CCN(c1cc(C)cc(C)c1)S(=O)(=O)c1nnc(NC(=O)c2ccco2)s1`, the survival is 52% (inactive).

Consider `CCCc1nnc(NC(=O)c2cc(=O)c3cc(C)c(C)cc3o2)s1`, for which the survival was 35% (active).

As for `COc1cccc(CSc2nc(-c3ccccc3OC)nc3c2Cc2c(CO)cnc(C)c2O3)c1`, the survival is 57% (inactive).

`O=C(Cn1c(=O)nc(-c2ccccc2)c2ccccc21)Nc1ccc(Cl)cc1F`: the survival is 73% (inactive).

As for `Cc1ccc(CNC(=O)c2cc(-c3ccc(Cl)cc3)on2)cc1`, the survival is 93% (inactive).

Consider `O=C(NCC(=O)N1CCCCC1)c1ccccc1`, for which the survival was 97% (inactive).

For `CCc1nnc2c3ccccc3nc(Nc3ccc(F)c(Cl)c3)n12`, the survival is 62% (inactive).

Take `CCOC(=O)C1CCN(c2nc3c(S(=O)(=O)c4ccccc4)nnn3c3ccc(Cl)cc23)CC1`: the survival was 112% (inactive).

Take `OC1(C#CCN2CCCCCC2)CCCCC1`: the survival is 93% (inactive).

Regarding `O=C(NC(=S)NCc1ccccc1)c1ccco1`, the survival was 71% (inactive).

On to `COc1cccc(-c2nc(SCC(=O)Nc3ccc4c(c3)OCO4)c(-c3ccccc3)[nH]2)c1`, for which the survival is 31% (active).

Consider `Cc1ccc(Sc2c(C)nn(C(=O)COc3ccc(F)cc3)c2C)cc1`, for which the survival was 92% (inactive).

For `CCc1cccc(C)c1Nc1c(-c2cccc(O)c2)nc2nc(C)cc(C)n12`, the survival was 66% (inactive).

Consider `COc1cccc(C2=C(C(C)=O)Sc3nnc(C4CCCCC4)n3N2C(C)=O)c1`, for which the survival is 81% (inactive).

As for `COc1cc(Nc2nc(SCc3cccc(Cl)c3)nc3ccccc23)cc(OC)c1`, the survival was 37% (active).

On to `O=c1oc2c3c(ccc2c2ccccc12)OCN(Cc1ccccc1Cl)C3`, for which the survival is 68% (inactive).

As for `CCOC(=O)N1CCc2c(sc3c2c(=O)n(-c2ccc(CC)cc2)c(=O)n3CC(=O)c2ccc(F)cc2)C1`, the survival was 80% (inactive).

Consider `O=S(=O)(c1cccc(Cl)c1)n1c(/C=C/c2ccccc2Cl)nc2ccccc21`, for which the survival was 68% (inactive).

In the case of `Cc1cccc(C(=O)OCc2cc(=O)n3ccsc3n2)c1`, the survival is 84% (inactive).

For the molecule `Clc1ccc(NCCC2=CCCCC2)nn1`, the survival was 84% (inactive).

Regarding `COc1ccc2nc(NC(=O)c3nc(S(=O)(=O)Cc4ccccc4F)ncc3Cl)sc2c1`, the survival is 61% (inactive).
